Data: the supplement of paper PMC10849652
The full data set covers some 8,800 targets. This sample favours those with a hit. About 0.5% of all pairs of compound and target were hits.

Key:
Experiment in all cases: log2 fold change, soluble protein after heating vs DMSO (PISA); higher = thermal stabilisation; K562 lysate, 10 uM; active = over 0.2 and 3.5 SD of the protein, either way, in both replicates (recomputed)
[1] = compound: C1=CC=C(C=C1)[C@H](COC2=CC3=C(C=C2)NC(=O)N3)NC(=O)C4=CC=CN(C4=O)CC5=CC(=C(C=C5)F)F
In short: (§1)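 Soluble protein was defined as the supernatant remaining after 21,000xg for 90 min, following pooling of heated aliquots and adjustment to 0.5% NP-40 at 4°C. Before that, crude K562 extract at 1 mg/mL protein in PBS pH 7.4 with 1 mM MgCl2 was treated with 10 μM compound for 30 min and heated for 3 min across 48°C-58°C. Quantification used TMTpro 16plex LC-MS/MS with channel sums equalised, and values are log-two fold changes in thermal stability relative to solvent controls from duplicates.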

[2] = compound: CC1=C(SC2=C1C(=N[C@H](C3=NN=C(N32)C)CC(=O)N)C4=CC=C(C=C4)Cl)C
In short: as §1

[3] = compound: CC1=C2C(=CC=C1)N=C(N(C2=O)C3=CC=CC=C3C)CN4C=NC5=C(N=CN=C54)N
In short: as §1

[4] = compound: Cc1sc2c(c1C)C(c1ccc(Cl)cc1)=N[C@@H](CC(=O)OC(C)(C)C)c1nnc(C)n1-2
In short: as §1

[5] = compound: c1ccc([C@@H]2C[C@H]2NC2CCNCC2)cc1
In short: as §1

Measured: log2 fold change

PLK1 (UniProt P53350)
inactive: [1] 0.033 | [2] 0.042 | [3] 0.052 | [4] -0.026 | [5] 0.084

PWP2 (UniProt Q15269)
inactive: [1] -0.004 | [2] -0.042 | [3] -0.013 | [4] -0.048 | [5] 0.061

PCBP2 (UniProt F8W0G4)
inactive: [1] 0.16 | [2] 0.052 | [3] 0.043 | [4] 0.103

PSTPIP2 (UniProt Q9H939)
inactive: [1] 0 | [2] -0.01 | [3] 0.046 | [4] 0 | [5] 0.027

PREP (UniProt P48147)
inactive: [1] 0.006 | [2] 0.02 | [3] 0.013 | [4] -0.02 | [5] 0.03

PTGES2 (UniProt Q9H7Z7)
inactive: [1] 0.166 | [2] -0.119 | [3] -0.101 | [4] -0.006 | [5] 0.014

PHOSPHO2 (UniProt Q8TCD6)
UniProt Q8TCD6, sequence (Q8TCD6 whole entry, looked up): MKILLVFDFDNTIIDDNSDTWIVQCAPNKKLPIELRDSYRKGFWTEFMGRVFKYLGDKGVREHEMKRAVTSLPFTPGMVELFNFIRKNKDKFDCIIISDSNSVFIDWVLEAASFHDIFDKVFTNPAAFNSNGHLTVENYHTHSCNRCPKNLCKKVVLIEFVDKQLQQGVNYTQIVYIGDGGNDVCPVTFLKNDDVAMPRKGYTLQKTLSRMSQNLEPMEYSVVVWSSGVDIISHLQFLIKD
inactive: [1] -0.029 | [2] 0.02 | [3] 0.046 | [4] -0.053 | [5] 0.061

PCBD2 (UniProt Q9H0N5)
inactive: [1] -0.019 | [2] 0.048 | [3] 0.002 | [4] -0.011 | [5] -0.172

POLR2M (UniProt P0CAP2)
inactive: [1] 0.026 | [2] -0.005 | [3] 0.025 | [4] 0.024 | [5] 0.005

PHC1 (UniProt P78364)
inactive: [1] 0.025 | [2] 0.001 | [3] 0.041 | [4] -0.049

PUS1 (UniProt Q9Y606)
inactive: [1] 0 | [2] 0.014 | [3] 0.013 | [4] -0.024 | [5] 0.029

PPP4R2 (UniProt Q9NY27)
inactive: [1] 0.019 | [2] 0.025 | [3] -0.001 | [4] -0.026 | [5] -0.009

PCF11 (UniProt O94913)
inactive: [1] -0.135 | [2] 0.018 | [3] 0.022 | [4] 0.008 | [5] 0.079

PTMA isoform 2 (UniProt P06454)
inactive: [1] 0.098 | [2] -0.016

PRIMPOL (UniProt Q96LW4)
UniProt Q96LW4, sequence (Q96LW4 whole entry, looked up): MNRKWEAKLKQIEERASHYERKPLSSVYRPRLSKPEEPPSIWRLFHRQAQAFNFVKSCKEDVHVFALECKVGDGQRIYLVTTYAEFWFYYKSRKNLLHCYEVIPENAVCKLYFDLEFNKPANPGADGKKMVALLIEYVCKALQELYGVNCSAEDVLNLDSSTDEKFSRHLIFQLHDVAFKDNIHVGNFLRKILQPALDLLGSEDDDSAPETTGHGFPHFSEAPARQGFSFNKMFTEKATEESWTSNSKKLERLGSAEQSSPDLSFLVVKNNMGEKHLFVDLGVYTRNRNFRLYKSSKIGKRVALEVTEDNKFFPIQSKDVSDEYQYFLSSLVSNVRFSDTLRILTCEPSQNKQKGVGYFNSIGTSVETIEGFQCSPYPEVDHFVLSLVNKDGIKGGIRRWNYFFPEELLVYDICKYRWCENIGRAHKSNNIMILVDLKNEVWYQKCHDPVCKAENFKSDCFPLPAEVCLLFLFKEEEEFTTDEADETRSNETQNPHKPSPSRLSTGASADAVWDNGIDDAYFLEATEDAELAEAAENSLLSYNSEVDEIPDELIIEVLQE
inactive: [1] 0.009 | [2] 0.009 | [3] -0.015 | [4] -0.024

PYURF (UniProt Q96I23)
UniProt Q96I23, sequence (Q96I23 whole entry, looked up): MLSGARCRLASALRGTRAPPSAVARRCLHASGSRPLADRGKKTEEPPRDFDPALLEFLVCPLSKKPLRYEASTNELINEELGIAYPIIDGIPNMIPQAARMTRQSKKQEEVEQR
inactive: [1] 0.03 | [2] 0.048 | [3] 0.126 | [4] 0.007 | [5] -0.091

PSMB9 (UniProt P28065)
UniProt P28065, sequence (P28065 whole entry, looked up): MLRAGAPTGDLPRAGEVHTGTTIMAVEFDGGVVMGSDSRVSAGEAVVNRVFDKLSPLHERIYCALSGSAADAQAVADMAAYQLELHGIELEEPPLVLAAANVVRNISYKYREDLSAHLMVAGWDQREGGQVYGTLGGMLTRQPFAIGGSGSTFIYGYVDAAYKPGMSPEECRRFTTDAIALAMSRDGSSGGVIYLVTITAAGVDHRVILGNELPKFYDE
inactive: [1] 0.074 | [2] 0.159 | [3] 0.111 | [4] -0.095 | [5] -0.013

PPP1R8 (UniProt Q12972)
inactive: [1] 0.006 | [2] 0.017 | [3] 0.003 | [4] 0.059 | [5] -0.142

PICALM (UniProt H0YEH1)
inactive: [1] 0.018 | [2] -0.027 | [3] -0.138 | [4] 0.075 | [5] -0.303

PPP1R12B isoform 6 (UniProt O60237)
inactive: [1] 0.043 | [2] 0.033 | [3] 0.088 | [4] -0.145

PES1 (UniProt O00541)
inactive: [1] 0.027 | [2] 0.016 | [3] 0.019 | [4] 0.016 | [5] 0.02

PRC1 (UniProt O43663)
UniProt O43663, sequence (O43663 whole entry, looked up): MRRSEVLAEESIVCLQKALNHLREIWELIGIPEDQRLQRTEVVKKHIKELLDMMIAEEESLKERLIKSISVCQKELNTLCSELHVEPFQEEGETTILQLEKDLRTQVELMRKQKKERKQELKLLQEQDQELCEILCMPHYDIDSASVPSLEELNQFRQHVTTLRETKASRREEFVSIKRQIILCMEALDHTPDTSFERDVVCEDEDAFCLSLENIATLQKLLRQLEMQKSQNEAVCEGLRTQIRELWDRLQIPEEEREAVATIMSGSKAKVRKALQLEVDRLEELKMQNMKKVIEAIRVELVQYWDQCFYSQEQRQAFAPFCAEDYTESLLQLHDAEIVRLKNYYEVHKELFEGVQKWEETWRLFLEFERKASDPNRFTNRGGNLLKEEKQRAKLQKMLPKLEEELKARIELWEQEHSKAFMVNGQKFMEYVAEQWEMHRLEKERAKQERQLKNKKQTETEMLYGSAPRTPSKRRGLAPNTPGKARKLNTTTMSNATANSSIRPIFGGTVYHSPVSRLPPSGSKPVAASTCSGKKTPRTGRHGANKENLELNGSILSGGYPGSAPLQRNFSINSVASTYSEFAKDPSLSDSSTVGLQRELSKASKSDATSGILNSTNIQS
inactive: [1] 0.089 | [2] 0.037 | [3] 0.026 | [4] 0.03 | [5] 0.043

PHF14 (UniProt O94880)
inactive: [1] 0.048 | [2] 0.025 | [3] -0.038 | [4] 0.019

PTP4A1 (UniProt Q93096)
inactive: [1] 0.047 | [2] 0.006 | [3] 0.012 | [4] -0.01 | [5] 0.041

PHKG2 (UniProt P15735)
UniProt P15735, sequence (P15735 whole entry, looked up): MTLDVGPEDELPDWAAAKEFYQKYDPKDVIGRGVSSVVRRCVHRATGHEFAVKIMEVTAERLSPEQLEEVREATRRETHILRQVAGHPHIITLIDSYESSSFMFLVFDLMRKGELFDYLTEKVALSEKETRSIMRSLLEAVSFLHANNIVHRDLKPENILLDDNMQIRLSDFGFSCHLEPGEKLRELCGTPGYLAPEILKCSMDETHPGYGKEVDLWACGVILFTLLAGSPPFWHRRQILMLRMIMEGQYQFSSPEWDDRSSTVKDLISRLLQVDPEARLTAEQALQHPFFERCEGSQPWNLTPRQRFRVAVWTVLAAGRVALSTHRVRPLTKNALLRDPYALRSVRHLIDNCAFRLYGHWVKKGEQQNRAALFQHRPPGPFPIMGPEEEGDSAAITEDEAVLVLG
inactive: [1] 0.039 | [2] -0.038 | [3] -0.037 | [4] -0.002 | [5] -0.022

POLA1 (UniProt P09884)
inactive: [1] 0.006 | [2] 0.01 | [3] 0.037 | [4] -0.002 | [5] 0.002

PCBP2 isoform 3 (UniProt Q15366)
inactive: [1] -0.011 | [2] 0.017 | [3] -0.041 | [4] 0.061 | [5] 0.05

PPM1H (UniProt Q9ULR3)
UniProt Q9ULR3, sequence (Q9ULR3 whole entry, looked up): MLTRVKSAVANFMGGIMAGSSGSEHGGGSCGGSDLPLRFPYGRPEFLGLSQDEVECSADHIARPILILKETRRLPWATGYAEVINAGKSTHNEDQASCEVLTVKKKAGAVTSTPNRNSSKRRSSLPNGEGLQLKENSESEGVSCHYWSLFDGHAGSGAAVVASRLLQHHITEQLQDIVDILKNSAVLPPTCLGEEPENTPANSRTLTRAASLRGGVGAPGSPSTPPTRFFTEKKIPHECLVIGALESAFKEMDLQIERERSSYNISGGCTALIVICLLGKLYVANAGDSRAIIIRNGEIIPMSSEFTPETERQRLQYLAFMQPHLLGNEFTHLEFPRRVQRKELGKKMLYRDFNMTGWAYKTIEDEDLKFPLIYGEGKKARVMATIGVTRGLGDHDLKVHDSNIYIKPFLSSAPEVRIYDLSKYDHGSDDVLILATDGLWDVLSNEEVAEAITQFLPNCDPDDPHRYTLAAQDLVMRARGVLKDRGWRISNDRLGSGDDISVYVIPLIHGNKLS
inactive: [1] 0.011 | [2] -0.023 | [3] -0.008 | [4] 0.062 | [5] 0.05

PRMT8 (UniProt Q9NR22)
inactive: [1] -0.016 | [2] 0.031 | [3] 0.01 | [4] -0.041 | [5] -0.147

PI4K2B (UniProt Q8TCG2)
inactive: [1] -0.033 | [2] 0.048 | [3] 0.074 | [4] 0.068 | [5] 0.077

QKI (UniProt Q96PU8)
inactive: [1] -0.071 | [2] -0.001 | [3] -0.023 | [4] 0.04 | [5] -0.034

PPME1 isoform 4 (UniProt Q9Y570)
inactive: [1] -0.004 | [2] 0.013 | [3] -0.019 | [4] 0.021 | [5] 0.007

PCLAF (UniProt Q15004)
inactive: [1] 0.053 | [2] 0.016 | [3] -0.037 | [4] -0.059 | [5] -0.039

PRMT5 (UniProt O14744)
inactive: [1] -0.01 | [2] 0.031 | [3] 0.006 | [4] -0.013 | [5] 0.002

PTPN7 isoform 3 (UniProt P35236)
inactive: [1] -0.028 | [2] 0.002 | [3] -0.031 | [4] 0.015 | [5] -0.012

PEF1 (UniProt Q9UBV8)
inactive: [1] 0.016 | [2] -0.039 | [3] 0.055 | [4] 0.048 | [5] -0.031

POC5 (UniProt Q8NA72)
inactive: [1] 0.016 | [2] -0.052 | [3] 0.161 | [4] 0.17 | [5] -0.097

POLR3E (UniProt Q9NVU0)
UniProt Q9NVU0, sequence (Q9NVU0 whole entry, looked up): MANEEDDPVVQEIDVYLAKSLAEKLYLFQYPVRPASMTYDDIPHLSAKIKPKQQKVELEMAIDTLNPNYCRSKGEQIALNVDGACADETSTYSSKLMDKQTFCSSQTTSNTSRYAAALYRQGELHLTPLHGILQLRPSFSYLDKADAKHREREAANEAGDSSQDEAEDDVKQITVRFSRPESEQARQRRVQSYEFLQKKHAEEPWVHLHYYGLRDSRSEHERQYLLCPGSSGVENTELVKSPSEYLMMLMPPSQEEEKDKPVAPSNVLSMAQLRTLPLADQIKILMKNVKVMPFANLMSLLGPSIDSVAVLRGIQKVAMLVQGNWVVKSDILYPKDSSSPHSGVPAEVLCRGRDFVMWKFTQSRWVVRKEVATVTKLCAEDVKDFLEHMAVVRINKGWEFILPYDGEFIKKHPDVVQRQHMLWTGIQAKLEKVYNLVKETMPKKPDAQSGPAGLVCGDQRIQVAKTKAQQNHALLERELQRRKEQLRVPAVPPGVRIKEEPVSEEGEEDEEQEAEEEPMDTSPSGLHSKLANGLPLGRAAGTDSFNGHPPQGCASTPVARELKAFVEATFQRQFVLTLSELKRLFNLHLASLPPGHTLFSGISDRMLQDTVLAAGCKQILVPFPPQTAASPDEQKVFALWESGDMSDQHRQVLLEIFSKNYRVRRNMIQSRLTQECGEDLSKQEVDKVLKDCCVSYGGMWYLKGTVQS
inactive: [1] -0.031 | [2] -0.003 | [3] -0.001 | [4] -0.002 | [5] -0.012

PHLDB1 (UniProt Q86UU1)
inactive: [1] -0.006 | [2] 0.007 | [3] 0.054 | [4] -0.027 | [5] 0.036

PPP2R5C isoform 2 (UniProt Q13362)
inactive: [1] -0.016 | [2] 0.224 | [3] 0.004 | [4] -0.136 | [5] 0.026

PGRMC1 (UniProt O00264)
inactive: [1] 0.073 | [2] -0.038 | [3] 0.008 | [4] -0.031 | [5] -0.039

PRIM2 (UniProt P49643)
UniProt P49643, sequence (P49643 whole entry, looked up): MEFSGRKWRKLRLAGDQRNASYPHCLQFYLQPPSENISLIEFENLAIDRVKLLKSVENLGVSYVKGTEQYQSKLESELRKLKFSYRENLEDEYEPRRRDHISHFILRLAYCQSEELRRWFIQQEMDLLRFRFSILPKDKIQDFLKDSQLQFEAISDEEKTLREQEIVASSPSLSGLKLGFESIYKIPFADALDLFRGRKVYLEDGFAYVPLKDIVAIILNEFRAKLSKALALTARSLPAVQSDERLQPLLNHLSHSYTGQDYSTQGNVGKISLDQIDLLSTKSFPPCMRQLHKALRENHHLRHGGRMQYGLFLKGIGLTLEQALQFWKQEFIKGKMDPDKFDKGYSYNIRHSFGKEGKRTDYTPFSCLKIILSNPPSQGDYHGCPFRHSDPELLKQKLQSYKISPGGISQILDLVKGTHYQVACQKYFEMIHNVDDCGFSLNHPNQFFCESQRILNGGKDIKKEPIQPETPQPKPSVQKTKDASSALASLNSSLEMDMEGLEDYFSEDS
inactive: [1] 0.004 | [2] 0.026 | [3] 0.016 | [4] 0.009 | [5] 0.028

PUM1 isoform 3 (UniProt Q14671)
inactive: [1] -0.057 | [2] 0.048 | [3] 0.024 | [4] -0.003 | [5] 0.054

PFKFB4 (UniProt Q16877)
inactive: [1] -0.066 | [2] 0.023 | [3] 0.059 | [4] -0.053 | [5] -0.007

PPP2R3C (UniProt Q969Q6)
inactive: [1] -0.044 | [2] 0.006 | [3] 0.042 | [4] -0.052 | [5] 0.059

PRKAR2B (UniProt P31323)
inactive: [1] -0.028 | [2] 0.018 | [3] 0.011 | [4] -0.002 | [5] 0.068

PUF60 (UniProt Q9UHX1)
inactive: [1] -0.017 | [2] 0.006 | [3] 0.004 | [4] 0.028 | [5] 0.059

PRKD2 isoform 3 (UniProt Q9BZL6)
inactive: [1] 0.001 | [2] -0.031 | [3] 0.121 | [4] 0.02 | [5] 0.104

PFKP (UniProt Q01813)
UniProt Q01813, sequence (Q01813 whole entry, looked up): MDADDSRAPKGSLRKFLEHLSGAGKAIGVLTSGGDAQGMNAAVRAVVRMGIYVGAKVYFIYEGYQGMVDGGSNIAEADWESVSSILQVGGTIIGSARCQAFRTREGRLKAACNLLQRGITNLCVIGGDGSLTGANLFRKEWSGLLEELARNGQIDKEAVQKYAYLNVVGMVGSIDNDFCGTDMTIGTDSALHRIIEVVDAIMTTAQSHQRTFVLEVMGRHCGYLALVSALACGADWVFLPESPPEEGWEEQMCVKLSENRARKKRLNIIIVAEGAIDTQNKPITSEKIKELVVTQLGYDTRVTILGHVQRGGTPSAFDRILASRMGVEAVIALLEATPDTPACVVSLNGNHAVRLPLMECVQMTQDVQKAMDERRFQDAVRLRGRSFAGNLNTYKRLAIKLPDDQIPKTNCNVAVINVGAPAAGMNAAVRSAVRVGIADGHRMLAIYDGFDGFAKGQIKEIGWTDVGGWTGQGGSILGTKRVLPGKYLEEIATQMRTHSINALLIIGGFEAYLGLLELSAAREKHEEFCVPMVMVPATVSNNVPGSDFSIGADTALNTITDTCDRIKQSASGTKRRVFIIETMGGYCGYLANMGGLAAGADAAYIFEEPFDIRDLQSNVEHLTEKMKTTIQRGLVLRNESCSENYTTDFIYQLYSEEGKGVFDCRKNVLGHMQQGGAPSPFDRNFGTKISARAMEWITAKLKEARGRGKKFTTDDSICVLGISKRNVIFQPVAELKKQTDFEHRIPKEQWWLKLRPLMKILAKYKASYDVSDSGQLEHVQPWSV
inactive: [1] -0.005 | [2] 0.02 | [3] 0.043 | [4] -0.031 | [5] 0.027

PDCD6IP isoform 2 (UniProt Q8WUM4)
inactive: [1] -0.019 | [2] -0.004 | [3] 0.018 | [4] 0.02 | [5] 0.056

PHKA2 (UniProt P46019)
inactive: [1] -0.111 | [2] 0.028 | [3] 0.052 | [4] 0.021 | [5] 0.038

PPP2R5B (UniProt Q15173)
inactive: [1] -0.08 | [2] -0.037 | [3] -0.024 | [4] -0.006 | [5] 0.066

PPCDC (UniProt Q96CD2)
UniProt Q96CD2, sequence (Q96CD2 whole entry, looked up): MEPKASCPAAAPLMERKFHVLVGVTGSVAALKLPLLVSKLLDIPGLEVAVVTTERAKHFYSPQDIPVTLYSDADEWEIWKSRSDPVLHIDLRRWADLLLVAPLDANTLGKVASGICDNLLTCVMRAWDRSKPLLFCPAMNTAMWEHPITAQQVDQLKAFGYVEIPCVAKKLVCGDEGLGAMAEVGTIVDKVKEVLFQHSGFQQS
inactive: [1] -0.02 | [2] 0.034 | [3] -0.054 | [4] -0.074 | [5] -0.191

PLEKHO2 (UniProt Q8TD55)
inactive: [1] -0.158 | [2] 0.077 | [3] -0.076 | [4] -0.107 | [5] 0.043
